PLC-beta3 inh = human PLC-beta3 inhibitors, primary screen, biochemical, fluorescence; 1-phosphatidylinositol 4,5-bisphosphate phosphodiesterase beta-3 (Homo sapiens), Q01970; Purified PLC-beta3, fluorogenic substrate; inhibition, % at 12.2 µM; 0.18% of 370,000 active; AID 720704, 2013; in the data active means inhibition above about 11%
proKLK7 act = proKLK7 zymogen activators, primary screen, biochemical, fluorescence intensity. Kallikrein-7 (Homo sapiens), P49862. purified proKLK7, EDANS-DABCYL substrate fluorescence; 100% is mature enzyme control, 0% vehicle. activation, % at 7 µM. 0.9% of 370,000 active. AID 652039, 2013;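 active means activation above the mean of all tested compounds plus 3 SD, computed per campaign excluding outliers beyond control limits, cut at about 13% in these data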
ADAM17 inh = ADAM17 inhibitors, primary screen, biochemical, QFRET; recombinant ADAM17, EDANS/DABCYL FRET peptide cleavage; inhibition, % at 6.95 µM; 0.83% of 370,000 active; AID 720648, 2013;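 active means inhibition above the mean of compounds lying between control limits plus 3 SD, set per campaign, cut at about 8.5% in these data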
PLCg1 inh = PLC-gamma1 enzyme inhibitors, primary screen, biochemical, fluorescence, purified enzyme; fluorogenic substrate; inhibition, % at 12.2 µM; 0.84% of 370,000 active
ADAM10 inh = human ADAM10 inhibitors, primary screen, biochemical, QFRET, HTS; Disintegrin and metalloproteinase domain-containing protein 10 (Homo sapiens), O14672; inhibition, % at 7 µM; 0.62% of 370,000 active; recombinant ADAM10, EDANS/DABCYL FRET peptide cleavage, 3 h; AID 720582, 2013;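 active means inhibition above a per-campaign cutoff equal to the mean of compounds falling between control-based bounds plus 3 SD, cut at about 20% in these data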
Target sequence (O14672 214-748 limits assumed): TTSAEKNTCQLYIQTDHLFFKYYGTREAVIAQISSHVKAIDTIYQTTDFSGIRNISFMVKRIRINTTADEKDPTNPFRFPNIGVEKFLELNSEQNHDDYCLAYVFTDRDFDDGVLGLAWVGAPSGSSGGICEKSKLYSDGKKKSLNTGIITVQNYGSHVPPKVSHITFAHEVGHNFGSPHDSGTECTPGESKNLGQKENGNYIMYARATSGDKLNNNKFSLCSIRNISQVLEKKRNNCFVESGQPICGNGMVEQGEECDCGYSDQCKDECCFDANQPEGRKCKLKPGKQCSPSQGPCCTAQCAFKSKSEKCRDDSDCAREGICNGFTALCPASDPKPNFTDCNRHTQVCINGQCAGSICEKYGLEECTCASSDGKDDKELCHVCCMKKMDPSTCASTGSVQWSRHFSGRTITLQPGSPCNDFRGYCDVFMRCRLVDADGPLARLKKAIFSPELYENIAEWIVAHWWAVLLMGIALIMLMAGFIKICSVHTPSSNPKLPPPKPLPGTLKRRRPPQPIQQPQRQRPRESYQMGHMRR
HGIII-sPLA2 inh = human group III sPLA2 inhibitors, primary screen, biochemical, QFRET, BODIPY PC-A2 liposome substrate; Group 3 secretory phospholipase A2 (Homo sapiens), Q9NZ20; QFRET BODIPY PC-A2 liposome hydrolysis, fluorescence; inhibition, % at 12.2 µM; 0.56% of 370,000 active; AID 743126, 2013;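 active means inhibition above mean plus 3 SD of compounds lying within the high and low control bounds, cut at about 19% in these data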
PLCgamma1 ctr = PLC-gamma1 enzyme inhibitors, counter-screen for PLC-beta3 inhibitor project, biochemical, fluorescence; purified PLC-gamma1, fluorogenic substrate; shares compounds with PLCg1 inh; 3.1% of 3,300 active; AID 743258, 2014; inhibition, % at 12.3 µM
PLCbeta3 conf = PLC-beta3 inhibitor confirmation, biochemical, fluorescence, purified enzyme; inhibition, % at 12.3 µM; shares compounds with PLCg1 inh; fluorogenic substrate fluorescence; 1% of 3,300 active; in the data active means inhibition above about 11%
Of the large screens only hits and unclear results are named; the others gave an inactive call (follow-up assays come after a bar, where shown). An excerpt weighted towards active compounds, which were near 3.4% of everything screened. Unless noted, no stated cut-off is given here; in the data, active means inhibition above about 9.5%; inactive means the rest.

S=C(Nc1ccccc1Cl)N1CCC(c2ccccc2)C1 (centres undefined)	PLCg1 inh 10 | PLCgamma1 ctr inactive | PLCbeta3 conf inactive
Cc1ncc2c(n1)-c1cc(F)ccc1SC2	none
CCc1cc(=O)oc2cc(C)cc(OCC(=O)C(C)(C)C)c12	none
CC(C)[C@H](NC(=O)OCc1ccccc1)C(=O)OCC(=O)c1ccccc1	none
COc1ccc(C(=O)Nc2cccc3c2CCCC3)c(OC)c1	none
COc1ccc(Cn2nnnc2C(C(C)C)N2CCN(c3ccccc3OC)CC2)cc1 (centres undefined)	PLCg1 inh 11.5 | PLCgamma1 ctr inactive | PLCbeta3 conf inactive
CC(C)[C@H](NC(=O)c1ccc(Cl)c(Cl)c1)C(=O)N1CCC[C@H]1C(=O)NCc1ccccc1	none
CCCn1c(CCC(=O)O)ccc1-c1cccs1	none
CCOC(=O)CC(=O)NC1(Cc2ccc(O)cc2)CCCCC1	none
CC(C)N(C[C@@H]1CSCCS(=O)(=O)N1)C1CCCCC1	none
CNCCCN1c2ccccc2CCc2ccccc21	PLCg1 inh 10.2 | PLCgamma1 ctr inactive | PLCbeta3 conf inactive
Cc1occc1C(=O)NCc1ccc2c(c1)OCO2	PLCg1 inh 11 | PLCgamma1 ctr inactive | PLCbeta3 conf inactive
COc1ccc(C(C)c2cc3c(cc2OCC(=O)O)OCO3)cc1 (centres undefined)	PLC-beta3 inh 21 | PLCgamma1 ctr inactive | PLCbeta3 conf inactive
Cc1cc(=O)n2nc(N3CCCC(C(=O)NCc4ccccc4Br)C3)sc2n1 (centres undefined)	PLCg1 inh 12.5 | PLCgamma1 ctr inactive | PLCbeta3 conf inactive
COc1ccc(CC(N)c2csc(Nc3ccccn3)n2)cc1 (centres undefined)	PLCg1 inh 15 | PLCgamma1 ctr inactive | PLCbeta3 conf inactive
Cc1ccc(S(=O)(=O)N2CCCCC2)cc1C(=O)Nc1ccc(N2CCOCC2)cc1	PLCg1 inh 12 | PLCgamma1 ctr inactive | PLCbeta3 conf inactive
CCCNC(=O)c1cccc(Cn2nc(C)c(Br)c2C)c1	PLCg1 inh 12 | PLCgamma1 ctr inactive | PLCbeta3 conf inactive
CC(C)(C)C(=O)Cn1c[n+](N)cn1	PLCg1 inh 10 | PLCgamma1 ctr inactive | PLCbeta3 conf inactive
CCNC(=O)C1(C)CCN(C(=O)c2ccc(OC)c(OC)c2)C1 (centres undefined)	PLCg1 inh 9.7 | PLCgamma1 ctr inactive | PLCbeta3 conf inactive
O=C(N[C@H](C(=O)N1CCC[C@H]1C(=O)NC1CCCC1)C1CCCCC1)c1nccs1	none
NC1=C(Br)C(=O)c2ncccc2C1=O	PLCg1 inh 9.5 | PLCgamma1 ctr inactive | PLCbeta3 conf inactive
O=C1CCC[C@H]2C[C@H](NCc3ccco3)CC[C@]23CCCN13	none (no result: proKLK7 act)
COc1ccc(NC(=O)Cn2nnc(-c3ccccc3N)n2)cc1OC	none
CC(C)(C)c1cc(-c2ccccc2)n[nH]1	PLCg1 inh 11 | PLCgamma1 ctr inactive | PLCbeta3 conf inactive
CCNC(=O)C[C@H]1CC[C@H]2[C@@H](COc3ccc(NC(=O)c4ccc5c(c4)OCO5)cc3C(=O)N2C)O1	PLCg1 inh 9.6 | PLCgamma1 ctr 15 | PLCbeta3 conf 14
CC(C)c1ccc(NC(=O)Cc2ccc(NC3=NC4CS(=O)(=O)CC4S3)cc2)cc1 (centres undefined)	PLCg1 inh 11 | PLCgamma1 ctr inactive | PLCbeta3 conf inactive
COc1ccc(NC(=O)CNC(=O)c2ccc([N+](=O)[O-])cc2)cc1	none
COC(=O)c1cc(C)nc2c1C(=O)C(=O)C=C2N1CCOCC1	PLCg1 inh 14 | PLCgamma1 ctr 49 | PLCbeta3 conf 11
C[C@@H]1COC(=O)[C@H](NC(=O)OCC2c3ccccc3-c3ccccc32)C/C=C\C[C@@H](CC(=O)N[C@H](CO)Cc2ccccc2)C(=O)N1	none
CC1CCC(C(C)C)C(OCC(O)C[N+]2(C)CCCCC2)C1 (centres undefined)	PLCg1 inh 11 | PLCgamma1 ctr inactive | PLCbeta3 conf inactive
Oc1ccccc1C=NC(N=Cc1ccccc1O)c1ccccc1O (centres undefined)	none
Cc1nc(CNS(=O)(=O)c2cccs2)cs1	none
CCC(C)[C@H]1CNCCN1CC1(c2ccccc2)CC1 (some centres undefined)	PLC-beta3 inh 13.8 | PLCgamma1 ctr inactive | PLCbeta3 conf inactive
Cc1cc(C)c(OCCCCN(C)Cc2ccccc2)c(C)c1	PLCg1 inh 13.4 | PLCgamma1 ctr inactive | PLCbeta3 conf inactive
O=C(Cc1ccc(NC(=O)C2CCCN(C(=O)C3CCCCC3)C2)cc1)Nc1ccc(C(=O)N2CCOCC2)cc1 (centres undefined)	PLCg1 inh 10 | PLCgamma1 ctr inactive | PLCbeta3 conf inactive
O=c1ccnc2n1COCS2	PLCg1 inh 12 | PLCgamma1 ctr inactive | PLCbeta3 conf inactive
COc1cccc(Nc2nc(C(N)Cc3ccc(Cl)cc3)cs2)n1 (centres undefined)	PLCg1 inh 9.5 | PLCgamma1 ctr inactive | PLCbeta3 conf inactive
COc1ccccc1NC(=O)c1cc2c(cc1Cl)N1CCCCCC1=NS2(=O)=O	PLCg1 inh 12 | PLCgamma1 ctr inactive | PLCbeta3 conf inactive
CCNC(=O)N1CCN(c2ccc(N3CCN(C(=O)NCC)[C@H](C)C3)c(C)c2)[C@H](C)C1	none
Cc1cc(=O)oc2cc(OC(C)C)ccc12	none
Cc1ccc([C@H]2C(C(=O)O)=CC[C@@H](c3ccc(Cl)c(Cl)c3)N2S(=O)(=O)c2ccc(C)cc2)cc1	none
CC(=O)Nc1ccc(/C=N/NC(=S)NC(C)C)cc1	PLCg1 inh 12 | PLCgamma1 ctr inactive | PLCbeta3 conf inactive
Nc1c(C(=O)NCC2CCCO2)c2nc3ccccc3nc2n1-c1ccccc1 (centres undefined)	none
C=CCN1C[C@H](COC(=O)c2ccc(C)c(C)c2)Oc2cccc(F)c2S1(=O)=O	none

Assay outcomes deposited in PubChem by The Scripps Research Institute Molecular Screening Center.
